Experimental data: PubChem BioAssay (NCATS)
Results filed as inconclusive are left out. The source made the active and inactive calls. Unless noted, the call rests on the fitted dose curve.

Tests used:
[1] = Cytotoxicity counterscreen for inhibitors of SARS-CoV-2 cell entry (AID 1645845); conditions: cell viability (SARS-CoV-2 entry assay cells); series mostly up to 57.1 µM; further: nearly all actives have a fitted effect of over 50% in size
Outline: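 48 h compound treatment (after 1 h preincubation), HEK293-ACE2 cells, 37 C/5% CO2; ATP luminescence endpoint; normalized to cell wells and media blanks.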

[2] = Primary qHTS to identify inhibitors of SARS-CoV-2 cell entry (AID 1645846); conditions: SARS-CoV-2 pseudovirus cell entry assay, luminescence; activity change, negative = inhibition: at 57.1 µM (top of the series) unless noted; series mostly up to 57.1 µM; further: nearly all actives have a fitted effect of over 45% in size
Outline: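 Inhibition of spike-mediated entry was scored in human ACE2-transfected Expi293F cells. Particles were MLV-pseudotyped with Wuhan-Hu-1 S carrying a 19-aa C-terminal deletion; signal was luciferase after two days, scaled between spike PP and fusion-protein-free PP.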

[3] = VSVG counterscreen qHTS to identify inhibitors of SARS-CoV-2 cell entry (AID 1645847); conditions: VSV-G pseudotyped particle entry, luciferase; series mostly up to 57.2 µM; further: nearly all actives have a fitted effect of over 65% in size; on activity change, negative = inhibition: on the % scale 0 is the no-effect control and ±100 the full control effect
Outline: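 Luminescence from a luciferase reporter, normalised to bald particle and VSV-G pseudotyped particle wells, is the read-out. Cells are HEK293 expressing human ACE2, exposed to compound 1 h before a 48 h particle infection at 37 °C.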

[4] = Primary qHTS for inhibitors of nuclear receptor binding SET domain protein 2 (NSD2) in an isogenic RCH-ACV NSD2 p.E1099K mutant (9B) (AID 1645876; active means well fitted curve in the direction sought with a large enough effect; an effect the other way counts as inactive or inconclusive; further: nearly all actives have a fitted effect of over 70% in size); conditions: RCH-ACV NSD2 E1099K (9B) viability, CellTiter-Glo, 72 h; series mostly up to 44.9 µM
[5] = Primary qHTS for inhibitors of nuclear receptor binding SET domain protein 2 (NSD2) in an RCH-ACV wild type WT cells (2C) (AID 1645877; active means well fitted curve in the direction sought with a large enough effect; an effect the other way counts as inactive or inconclusive; further: nearly all actives have a fitted effect of over 70% in size); conditions: RCH-ACV (leukaemia line) NSD2 WT (2C) viability, CellTiter-Glo, 72 h; series mostly up to 44.9 µM
Potency means the concentration at half of the fitted maximal effect.

Structure (SMILES): COc1c(Cl)cc2c([nH]c3cnccc32)c1NC(=O)c1cccnc1C
- Potency [1]: inactive
- activity change, negative = inhibition [2]: -30.2%
- Potency [3]: inactive

Structure (SMILES): CN(C)CC/C=C1/c2ccccc2COc2ccc(CC(=O)O)cc21
- Potency [1]: inactive
- Potency [2]: inactive
- activity change, negative = inhibition [2]: -14.5%

Structure (SMILES): C=CCn1c(=O)c2cnc(Nc3ccc(N4CCN(C)CC4)cc3)nc2n1-c1cccc(C(C)(C)O)n1
- Potency [2]: 1.41 µM (active)

Structure (SMILES): O=c1[nH]c2ccccc2n1C1CCN(Cc2ccc(-c3[nH]c4cc5ncnc5cc4nc3-c3ccccc3)cc2)CC1
- Potency [1]: inactive
- Potency [4]: 2.95 µM (active)
- Potency [5]: 5.25 µM (active)

Structure (SMILES): CCCCOCCOc1nc(-c2ccc(C(=O)O)c(F)c2)sc1C
- Potency [1]: inactive
- activity change, negative = inhibition [2]: -25.8%
- Potency [3]: inactive

Structure (SMILES): N#CCNC(=O)c1ccc(-c2ccnc(Nc3ccc(N4CCOCC4)cc3)n2)cc1
- Potency [1]: 31.6 µM (active)
- Potency [2]: 10 µM (active)
- Potency [3]: 6.81 µM (active)

Structure (SMILES): CCc1cncnc1N1CCN(Cc2nc3ccc(C(F)(F)F)cc3[nH]2)CC1
- Potency [2]: 28.2 µM (active)

Structure (SMILES): COC(=O)[C@@H](N)CCCN=C(N)N[N+](=O)[O-]
- Potency [1]: inactive
- activity change, negative = inhibition [2]: -1.1%
- Potency [4]: inactive
- Potency [5]: inactive

Structure (SMILES): COc1ncnc(NS(=O)(=O)c2ccc(N)cc2)c1OC
- Potency [1]: inactive
- Potency [2]: inactive
- activity change, negative = inhibition [2]: -2.62%

Structure (SMILES): COc1cc(Nc2ncc3c(n2)-c2ccc(Cl)cc2C(c2c(F)cccc2OC)=NC3)ccc1C(=O)O
- Potency [1]: inactive
- activity change, negative = inhibition [2]: -83%
- Potency [3]: 0.108 µM (active)

Structure (SMILES): C=CCc1cccc(/C=N/NC(=O)CN2CCN(Cc3ccccc3)CC2)c1O
- Potency [2]: 31.6 µM (active)

Structure (SMILES): C[C@@H](Oc1cc(-n2cnc3ccc(CN4CCN(C)CC4)cc32)sc1C(N)=O)c1ccccc1C(F)(F)F
- activity change, negative = inhibition [2]: -97%
